PubChem BioAssay AID743331 (Broad Institute, 2014)
Activity calls are given as the source filed them.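 Rule for the calls: active = falling cell viability signal whose fitted half-effect concentration is at most twice the highest valid tested dose; inconclusive = flat curve with 30 to 70 percent loss, or poor fit; inactive = the rest.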

Test: HepG2 viability loss, ATP readout – cell-based, plate reader, dry powder, set 8, cytotoxicity control, dose response (AID 743331)
Settings: CellTiter-Glo ATP luminescence, 72 h; series mostly up to 15 µM
For `Cc1ccc(NC(=O)c2cc(S(=O)(=O)N(C)C)ccc2N2CCCC2)cc1`, the outcome was “inactive”.
For `Cc1cnc(NC(=O)c2cc(S(=O)(=O)N(C)C)ccc2C2CCCC2)s1`, the outcome was “inactive”.
In the case of `Cc1cnc(NC(=O)c2cc(S(=O)(=O)N(C)C)ccc2N2CCCC2)s1`, the outcome is reported as “inactive”.
In the case of `Cc1cnc(NC(=O)c2cc(S(=O)(=O)N3CCCC3)ccc2N2CCCC2)s1`, the outcome is reported as “inactive”.
In the case of `CN(C)S(=O)(=O)c1ccc(N2CCCC2)c(C(=O)Nc2ccccc2)c1`, the outcome is reported as “inactive”.
With `Cc1cnc(NC(=O)c2cc(S(=O)(=O)N3CCOCC3)ccc2N2CCCC2)s1` the outcome was “inactive”.
For `COc1ccc2nc(NC(=O)c3cc(S(=O)(=O)N(C)C)ccc3N3CCCC3)sc2c1`, the outcome was “inactive”.
For `COc1cccc2sc(NC(=O)c3cc(S(=O)(=O)N(C)C)ccc3N3CCCC3)nc12`, the outcome was “inactive”.
In the case of `Cc1cnc(NC(=O)c2cc(S(=O)(=O)N(C)C)ccc2N2CCC2)s1`, the outcome is reported as “inactive”.
With `CN(C)S(=O)(=O)c1ccc(N2CCCC2)c(C(=O)Nc2nc3ccccc3s2)c1` the outcome was “inactive”.
In the case of `COc1ccc2sc(NC(=O)c3cc(S(=O)(=O)N(C)C)ccc3N3CCCC3)nc2c1`, the outcome is reported as “inactive”.
In the case of `CN(C)CCCN(Cc1cc2ccccc2[nH]c1=O)C(=O)Nc1ccccc1`, the outcome is reported as “inactive”.
With `CCN(CC)c1ccc(S(=O)(=O)N(C)C)cc1C(=O)Nc1ncc(C)s1` the outcome was “inactive”.
In the case of `Cc1cnc(NC(=O)c2cc(S(=O)(=O)N3CCCCC3)ccc2N2CCCC2)s1`, the outcome is reported as “inactive”.
In the case of `CN(C)CCCN(Cc1cc2ccccc2[nH]c1=O)C(=O)NCc1ccccc1`, the outcome is reported as “inactive”.
In the case of `CN(C)S(=O)(=O)c1ccc(N2CCCC2)c(C(=O)Nc2cccc(F)c2)c1`, the outcome is reported as “inactive”.
